# Experimental data published in PubChem BioAssay.
# Active and inactive are the calls of the source. Unless noted, no rule for the calls is given here.
# Columns and labels:
# [1] = tested on: Wnt5a (protein binding on small-molecule microarray); assay: Wnt5a binders on small-molecule microarray, primary screen, biophysical, 635/667 nm fluorescence (AID 1142); conditions: 635 nm fluorescence, higher = more signal;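 also: fluorescence read at 667 nm with signal to noise per printed feature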
# [2] = cell viability in Huh7 cells, primary screen, cytotoxicity control for HCV replication inhibitor project, CellTiter-Glo luminescence, basal, 48 h (AID 1143); conditions: Huh7 HCV replicon, higher = more signal, called active from +8 up or from −8 down;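 also: Huh7 hepatoma cells carrying a hepatitis C replication reporter with no stimulus; test concentration not given here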
# [3] = P. aeruginosa biofilm formation inhibitors, primary screen, PAO1 strain, BacTiter-Glo luminescence, LB-PBS (AID 1144); conditions: 12 h, higher = more signal
# [4] = CREB reporter modulators without forskolin, primary screen, cell-based, PC12, CRE-LacZ reporter, unstimulated (AID 1145); conditions: no forskolin, luminescence, 4.5 h, higher = more signal, called active from +8 up or from −8 down
# [5] = CREB reporter modulators under forskolin, primary screen, cell-based, PC12, CRE-LacZ reporter, forskolin-stimulated (AID 1146); conditions: luminescence, 4.5 h, higher = more signal, called active from +8 up or from −8 down;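 also: PC12 cells with 6xCRE LacZ reporter stimulated by forskolin 10 µM; beta-galactosidase reporter signal reflecting CREB driven transcription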
# [6] = molecular target: Streptavidin (Streptomyces avidinii) (UniProt P22629); assay: streptavidin binders on small-molecule microarray, primary screen, artefact control for SMM compound annotation, biophysical, 635/667 nm fluorescence (AID 1147); conditions: streptavidin binding, higher = more signal;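 also: signal reflects streptavidin binding to arrayed compounds as a control protein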
# [7] = small-molecule binders of probe aInhba, primary screen, biochemical, small-molecule microarray, 635/667 nm fluorescence (AID 1148); conditions: higher = more signal;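 also: score merges 667nm spot fluorescence with signal-to-noise for antibody binding to printed compounds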
# Torsin-1A (Homo sapiens) [8] = molecular target: Torsin-1A (Homo sapiens) (UniProt O14656); assay: torsin A binders from cell lysate, primary screen, small-molecule microarray, wild-type, 635/667 nm (AID 1149); conditions: COS7 hTOR1A-WT lysate, 635 nm fluorescence, higher = more signal
# Torsin-1A (Homo sapiens) [9] = molecular target: Torsin-1A (Homo sapiens) (UniProt O14656); assay: small-molecule binders of mutant TOR1A in lysate, primary screen, cell lysate, small-molecule microarray, COS7 lysate, 635/667 nm fluorescence (AID 1150); conditions: COS7 hTOR1A mutant lysate, 635 nm fluorescence, higher = more signal;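 also: score pools 667 nm emission and signal to noise measuring lysate protein binding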
# [10] = tested on: Sonic hedgehog protein (Shh); assay: small-molecule binders of Shh protein, primary screen, biochemical, small-molecule microarray, 635/667 nm fluorescence (AID 1151); conditions: small-molecule microarray binding, 635 nm fluorescence; higher = more signal;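 also: Shh protein binding to compounds spotted on small-molecule microarray slides; score combines spot fluorescence intensity with signal-to-noise across triplicate slides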
# [11] = E. coli DRC41 culture turbidity changes, primary screen, E. coli filamentation inducer project, strain DRC41, OD650, 48 h (AID 1152);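 also: E. coli MC1000 strain DRC41 lacking acrAB efflux pump and sulA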; conditions: E. coli DRC41 (acrAB sulA), higher = more signal, called active from +8 up or from −8 down
# [12] = small-molecule binders of probe aLefty1, primary screen, biochemical, small-molecule microarray, 635/667 nm fluorescence (AID 1153); conditions: higher = more signal;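 also: score merges spot fluorescence with signal-to-noise ratio from the scanned slide images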
# [13] = PSAC antagonists in infected red cells, primary screen, cell-based, P. falciparum Indochina, OD700, 1 h (AID 1154); conditions: P. falciparum Indochina infected RBC osmotic lysis, higher = more signal, called active from +8 up or from −8 down
# [14] = PSAC antagonists in infected red cells, primary screen, cell-based, P. falciparum Indochina, OD700, 2 h (AID 1155);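 also: lysis reports solute entry through the parasite surface anion channel PSAC; channel blockers reduce lysis of infected cells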; conditions: P. falciparum Indochina infected erythrocytes, osmotic lysis OD700; higher = more signal, called active from +8 up or from −8 down
# [15] = osmotic lysis modulators in infected erythrocytes, primary screen, PSAC antagonist project, cell-based, P. falciparum Indochina, OD700, 3 h (AID 1156); conditions: higher = more signal, called active from +8 up or from −8 down
# [16] = PSAC antagonists in infected red cells, primary screen, cell-based, P. falciparum Indochina, OD700, 18 h (AID 1157); conditions: P. falciparum Indochina infected erythrocytes, osmotic lysis OD700, 18 h; higher = more signal, called active from +8 up or from −8 down
# [17] = modulators of S6 phosphorylation in cells, primary screen, cell-based, A549, cytoblot, luminescence, serum-stimulated (AID 1158); conditions: A549 phospho-S6 cytoblot, 5 h, higher = more signal;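 also: serum-stimulated A549 lung adenocarcinoma cells; signal is phosphorylated S6 detected by cytoblot immunostaining with HRP secondary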
# [18] = molecular target: NADPH oxidase 2 (Homo sapiens) (UniProt P04839); assay: NOX2-dependent H2O2 signal modulators, primary screen, NOX inhibitor project, cell-based, HEK293-NOX2, PMA-stimulated, Amplex Red fluorescence (AID 1159); conditions: 45 min, higher = more signal, called active from +8 up or from −8 down; also: test concentration not given here
# [19] = molecular target: NADPH oxidase 4 (Homo sapiens) (UniProt Q9NPH5); assay: NOX4-dependent H2O2 signal modulators, primary screen, NOX inhibitor project, cell-based, HEK293-NOX4, tetracycline-induced, Amplex Red fluorescence (AID 1160); conditions: 45 min, higher = more signal, called active from +8 up or from −8 down
# [20] = molecular target: NADPH oxidase 5 (Homo sapiens) (UniProt Q96PH1); assay: NOX5-dependent H2O2 signal modulators, primary screen, NOX inhibitor project, cell-based, HEK293-NOX5, Amplex Red fluorescence (AID 1161); conditions: HEK293-NOX5, ionomycin, 45 min, higher = more signal
# Sequence of NADPH oxidase 5 (Homo sapiens) (Q96PH1 whole entry, looked up): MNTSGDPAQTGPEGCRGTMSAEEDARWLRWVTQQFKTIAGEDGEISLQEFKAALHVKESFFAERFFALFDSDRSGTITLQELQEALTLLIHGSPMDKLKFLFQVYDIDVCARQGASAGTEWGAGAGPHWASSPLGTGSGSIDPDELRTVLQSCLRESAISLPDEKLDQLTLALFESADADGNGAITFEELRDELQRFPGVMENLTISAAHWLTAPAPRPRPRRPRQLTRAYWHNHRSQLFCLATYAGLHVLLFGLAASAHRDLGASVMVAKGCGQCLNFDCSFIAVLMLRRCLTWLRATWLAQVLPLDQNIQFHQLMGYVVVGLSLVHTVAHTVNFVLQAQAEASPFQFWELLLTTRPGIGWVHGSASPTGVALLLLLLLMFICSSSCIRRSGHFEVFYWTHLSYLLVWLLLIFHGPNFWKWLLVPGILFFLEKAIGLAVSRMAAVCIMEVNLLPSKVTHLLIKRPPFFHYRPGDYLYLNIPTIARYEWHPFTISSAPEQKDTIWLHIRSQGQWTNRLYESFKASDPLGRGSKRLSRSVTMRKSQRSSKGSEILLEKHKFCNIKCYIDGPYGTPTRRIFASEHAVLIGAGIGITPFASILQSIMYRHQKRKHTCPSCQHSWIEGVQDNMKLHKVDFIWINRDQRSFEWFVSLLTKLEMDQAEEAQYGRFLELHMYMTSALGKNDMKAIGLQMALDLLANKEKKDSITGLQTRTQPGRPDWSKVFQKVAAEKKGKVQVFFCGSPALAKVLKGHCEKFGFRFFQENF
# Sequence of NADPH oxidase 2 (Homo sapiens) (P04839 whole entry, looked up): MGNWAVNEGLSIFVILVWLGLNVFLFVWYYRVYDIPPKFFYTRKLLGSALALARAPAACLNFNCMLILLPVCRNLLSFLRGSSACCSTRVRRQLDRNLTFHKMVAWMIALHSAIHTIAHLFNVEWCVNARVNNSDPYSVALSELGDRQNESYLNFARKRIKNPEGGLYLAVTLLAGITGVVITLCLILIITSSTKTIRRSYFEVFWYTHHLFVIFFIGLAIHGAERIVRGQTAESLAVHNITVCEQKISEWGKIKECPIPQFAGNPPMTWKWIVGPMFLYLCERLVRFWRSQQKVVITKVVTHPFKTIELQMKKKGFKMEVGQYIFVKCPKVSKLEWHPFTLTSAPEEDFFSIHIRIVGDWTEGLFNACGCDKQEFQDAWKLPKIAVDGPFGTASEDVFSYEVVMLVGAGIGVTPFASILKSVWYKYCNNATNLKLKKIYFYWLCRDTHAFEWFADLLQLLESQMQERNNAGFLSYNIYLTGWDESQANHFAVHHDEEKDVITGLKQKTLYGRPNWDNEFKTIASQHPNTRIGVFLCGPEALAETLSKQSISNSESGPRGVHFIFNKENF
# Sequence of Torsin-1A (Homo sapiens) (O14656 whole entry, looked up): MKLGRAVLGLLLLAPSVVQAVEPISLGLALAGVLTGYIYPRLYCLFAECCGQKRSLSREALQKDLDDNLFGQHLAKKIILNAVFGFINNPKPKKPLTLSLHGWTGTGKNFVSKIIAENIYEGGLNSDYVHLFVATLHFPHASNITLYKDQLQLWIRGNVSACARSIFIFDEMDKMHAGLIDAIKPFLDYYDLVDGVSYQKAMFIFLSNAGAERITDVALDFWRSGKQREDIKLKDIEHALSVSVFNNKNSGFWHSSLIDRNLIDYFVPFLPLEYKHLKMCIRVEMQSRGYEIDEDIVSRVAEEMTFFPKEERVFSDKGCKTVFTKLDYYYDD
# Sequence of NADPH oxidase 4 (Homo sapiens) (Q9NPH5 whole entry, looked up): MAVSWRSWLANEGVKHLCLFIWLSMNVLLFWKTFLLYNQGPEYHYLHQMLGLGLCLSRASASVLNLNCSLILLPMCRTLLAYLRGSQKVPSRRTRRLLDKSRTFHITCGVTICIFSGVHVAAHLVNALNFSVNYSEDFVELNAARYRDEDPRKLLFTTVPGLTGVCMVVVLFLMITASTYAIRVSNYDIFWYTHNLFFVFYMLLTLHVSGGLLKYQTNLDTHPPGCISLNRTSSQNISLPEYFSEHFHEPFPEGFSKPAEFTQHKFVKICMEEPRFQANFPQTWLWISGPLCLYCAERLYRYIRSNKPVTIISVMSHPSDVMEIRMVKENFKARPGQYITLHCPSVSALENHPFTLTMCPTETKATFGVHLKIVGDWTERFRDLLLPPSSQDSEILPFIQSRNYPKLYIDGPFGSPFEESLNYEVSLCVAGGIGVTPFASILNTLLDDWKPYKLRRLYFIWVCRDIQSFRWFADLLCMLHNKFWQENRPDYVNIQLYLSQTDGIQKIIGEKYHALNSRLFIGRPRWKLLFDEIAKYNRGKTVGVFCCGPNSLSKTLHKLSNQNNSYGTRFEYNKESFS
# Sequence of Streptavidin (Streptomyces avidinii) (P22629 whole entry, looked up): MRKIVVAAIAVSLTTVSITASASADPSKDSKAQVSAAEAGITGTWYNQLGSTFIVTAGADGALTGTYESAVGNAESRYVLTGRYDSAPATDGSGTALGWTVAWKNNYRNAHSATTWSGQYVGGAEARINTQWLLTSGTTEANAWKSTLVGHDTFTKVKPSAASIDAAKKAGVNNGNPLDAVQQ
SMILES,composite z-score [1],z-score [2],z-score [3],z-score [4],z-score [5],composite z-score [6],composite z-score [7],composite z-score (Torsin-1A (Homo sapiens) [8]),composite z-score (Torsin-1A (Homo sapiens) [9]),composite z-score [10],z-score [11],composite z-score [12],z-score [13],z-score [14],z-score [15],z-score [16],z-score [17],z-score [18],z-score [19],z-score [20]
C=CC[C@]1(C(=O)NCc2ccccc2)N=C(c2ccc(OCCCO)cc2)O[C@H]1c1ccccc1N=[N+]=[N-],0.713,-3.2 (inactive),-0.00841 (inactive),1.49 (inactive),-0.967 (inactive),2.21,-0.0468,0.818,0.787,-0.231,0.0858 (inactive),0.222,31.8 (active),27.1 (active),3.46 (inactive),6.96 (inactive),0.0617,-1.8 (inactive),0.721 (inactive),-0.0713
CCOC(=O)C1=CC[C@@H](c2ccccc2)N(S(=O)(=O)c2ccc(C)cc2)[C@H]1c1ccccc1C,0.572,-2.81 (inactive),-0.953 (inactive),0.0707 (inactive),0.285 (inactive),1.05,-0.15,0.339,0.581,-0.19,-0.36 (inactive),0.589,1.57 (inactive),0.678 (inactive),-0.569 (inactive),0.879 (inactive),-0.102,0.515 (inactive),0.226 (inactive),0.963
COc1ccc(CCNC(=O)[C@@H]2c3ccccc3C(=O)N(Cc3ccccc3Cl)[C@H]2c2ccc(CO)cc2)cc1,0.177,-0.124 (inactive),0.603 (inactive),0.701 (inactive),-0.977 (inactive),-0.001,-0.0645,0.25,0.0327,-0.214,-0.497 (inactive),-0.0999,3.59 (inactive),0.474 (inactive),0.209 (inactive),-0.11 (inactive),-0.144,-3.49 (inactive),0.151 (inactive),-2.46
CC(C)C(CO)N1C(=O)[C@@H]2C3C(=O)OCCC/C=C\[C@H]3OC23C=CCN(CCN2CCOCC2)C(=O)[C@@H]13 (stereo not given in full),0.0992,0.39 (inactive),0.723 (inactive),-0.212 (inactive),-0.0271 (inactive),-0.578,-0.251,-0.111,-0.184,0.856,-0.385 (inactive),-0.07,0.81 (inactive),0.179 (inactive),0.148 (inactive),0.16 (inactive),-0.158,1 (inactive),0.401 (inactive),1.4
C[N+](C)(C)CCCCCCNC(=O)[C@@H]1C[C@@H]2C(=O)N[C@@H](Cc3ccccc3)C(=O)N2[C@@H]1c1cccc(OCCO)c1,0.122,-0.428 (inactive),-0.573 (inactive),-1.22 (inactive),-1.04 (inactive),0.0123,-0.0918,0.787,1.51,1.92,1.49 (inactive),0.0588,10.1 (active),1.34 (inactive),1.42 (inactive),0.349 (inactive),0.0757,1.39 (inactive),1.66 (inactive),1.05
C=C(CCCC)C(=O)CC[C@@H](OC(=O)c1ccccc1-c1ccccc1C(=O)O)c1ccc(OCCO)cc1,0.27,0.142 (inactive),-0.385 (inactive),-0.336 (inactive),1.8 (inactive),-0.074,-0.128,0.803,0.427,0.586,-0.181 (inactive),-0.23,17.2 (active),1.73 (inactive),1.15 (inactive),0.602 (inactive),0.276,2.45 (inactive),0.216 (inactive),-0.936
CCCC[C@@H]1C[C@H]1[C@@H](NC(=O)c1ccccc1)c1ccc(C(=O)OC)cc1,0.106,-0.977 (inactive),-0.485 (inactive),0.576 (inactive),0.0003 (inactive),-0.279,-0.018,-2.83,-0.686,-1.11,-2.42 (inactive),0.357,12.2 (active),1.91 (inactive),0.57 (inactive),0.643 (inactive),-0.728,-1.14 (inactive),-2.96 (inactive),-0.585
Cc1ccc(S[C@]2(C(=O)NCCCN(C)C)CC(=O)N(Cc3ccccc3C(F)(F)F)[C@@H]2c2ccc(CO)cc2)cc1,-0.197,0.312 (inactive),1.08 (inactive),-0.295 (inactive),0.358 (inactive),-0.0283,-0.0791,-0.544,0.801,-0.548,0.674 (inactive),0.337,0.926 (inactive),0.479 (inactive),0.298 (inactive),-0.0133 (inactive),0.104,-6.22 (inactive),0.165 (inactive),0.526
CN(C)CCCCCCNC(=O)[C@H]1C[C@H]2C(=O)N3CCC[C@H]3C(=O)N2[C@H]1c1ccc(O)cc1,0.899,-0.865 (inactive),0.332 (inactive),-0.268 (inactive),-0.933 (inactive),0.192,0.019,1.95,-0.118,2.04,1.47 (inactive),0.0811,0.89 (inactive),0.326 (inactive),-0.664 (inactive),0.253 (inactive),-0.549,0.544 (inactive),-1.28 (inactive),-0.0199
